# Screens: PubChem, The Scripps Research Institute Molecular Screening Center
# ssDAF-12 act: S. stercoralis DAF-12 nuclear receptor activators, primary screen, cell-based, luminescence, HEK293, GRIP1 co-expression, lit1-tk-luc; Nuclear hormone receptor DAF-12 (Strongyloides stercoralis); HEK293 ssDAF-12/GRIP1 lit1-tk-luc reporter; % of 3 µM dafachronic acid response; activation, % at 6.8 µM; hit rate 1% among 370,000; AID 652126, 2013;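 active = activation above the mean over all tested compounds plus 3 SD, cut at about 0.9% in these data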;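 note: 0% = DMSO-only wells and 100% = 3 µM delta7-dafachronic acid wells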
# hcDAF12 agonist: H. contortus DAF-12 nuclear receptor activators, primary screen, cell-based, luminescence, HEK293, lit1-tk-luc reporter; AID 652067, 2013; activation, % at 6.8 µM; HEK293 hcDAF-12 lit1-tk-luc reporter; 0% DMSO, 100% Δ7-dafachronic acid; hit rate 1.4% among 370,000;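 active = activation above the mean of all tested compounds plus 3 SD, cut at about 5.5% in these data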;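 note: 100% = response to 3 µM Δ7-dafachronic acid high control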
# hgDAF12 agonist: H. glycines DAF-12 receptor agonists, primary screen, cell-based, luminescence, HEK293, GAL4 fusion, UAS-luciferase | activation, % at 6.8 µM | Nuclear hormone receptor DAF-12 (Heterodera glycines), GAL4 fusion | hit rate 1.8% among 370,000 | HEK293 GAL4-hgDAF12 UAS-luciferase reporter, agonist luminescence; normalized to butyrate control;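 active = activation above a cutoff set at the mean of all screened compounds plus 3 SD, cut at about 10% in these data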;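 note: 0% = DMSO wells and 100% = sodium butyrate wells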
# DAX1 inh-1: DAX1 (NR0B1) inhibitors, primary screen, cell-based, HEK293, Gal4-DAX1, luciferase luminescence. Nuclear receptor subfamily 0 group B member 1 (Homo sapiens), P51843. HEK293 Gal4-DAX1 luciferase reporter. inhibition, % at 6.75 µM. hit rate 0.99% among 340,000. AID 504766, 2011;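 active = inhibition above the mean over all tested compounds plus 3 SD, cut at about 4.2% in these data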;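 note: 0% = DAX1-transfected cells with DMSO and 100% = empty-vector control cells with DMSO; inhibition shows as a rise in luminescence from relieved DAX1 repression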
# Target sequence (P51843 207-470 limits assumed): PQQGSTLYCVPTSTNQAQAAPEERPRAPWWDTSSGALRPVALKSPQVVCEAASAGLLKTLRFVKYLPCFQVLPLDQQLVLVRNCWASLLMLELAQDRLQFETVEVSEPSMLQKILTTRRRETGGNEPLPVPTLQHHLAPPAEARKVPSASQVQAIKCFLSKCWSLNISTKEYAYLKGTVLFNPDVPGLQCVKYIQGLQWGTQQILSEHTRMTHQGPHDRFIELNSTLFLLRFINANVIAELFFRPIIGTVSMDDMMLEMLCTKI
# DAX1 inh-2: DAX1 (NR0B1) inhibitors on StAR promoter, primary screen, cell-based, luminescence, SF-1 (NR5A1), full-length DAX-1; hit rate 1.1% among 370,000; HEK293T StAR-luciferase reporter, SF-1/DAX-1 repression relief; AID 652010, 2013; inhibition, % at 6.8 µM;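 active = inhibition above the mean over all tested compounds plus 3 SD, cut at about 3.6% in these data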;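 note: 0% = DAX-1 cells with DMSO and 100% = cells lacking DAX-1 with DMSO; higher inhibition means more luminescence from relief of DAX-1 repression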
# AHR activator: AHR activators, primary screen, cell-based, luminescence, luciferase reporter, human | Aryl hydrocarbon receptor (Homo sapiens), P35869 | AHR-responsive luciferase reporter cells | activation, % at 5 µM | hit rate 2.5% among 320,000 | AID 2796, 2010; in the data active = activation above about 47%;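 note: 0% = vehicle wells and 100% = reference agonist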
# An asterisk follows results filed as active; / = not tested or not shown. An excerpt weighted towards active compounds, which were near 5.7% of everything screened.
SMILES,ssDAF-12 act,hcDAF12 agonist,hgDAF12 agonist,DAX1 inh-1,DAX1 inh-2,AHR activator
Cc1ccccc1/C=N/N1CCN(c2ccccc2)CC1,-0.6,-1.1,1.3,1.6,1.4,73.3*
CCc1ccc(OCC(=O)N/N=C2\CC(=O)c3ccccc32)cc1,/,/,/,0.1,/,61.5*
O=C(O)c1nn(-c2cccc(Cl)c2)c(=O)cc1O,1.2*,4.5,1.3,-1.5,-0.2,0.1
CCSc1nc2ccccc2[nH]1,-0.8,1.4,-0.5,1.7,-0.3,31.4
Cc1cccc(C(=O)NC2CCN(CC(=O)Nc3ccccc3Cl)CC2)c1,-0.7,0.4,-2.2,0.9,0.0,-0.6
CC(=O)c1nc(N2C(=O)CC(Cc3ccccc3)C2=O)sc1C (stereo not drawn),-0.6,-2.4,-2.9,-0.5,-0.4,0.7
CC1(C)C(=O)Nc2ccccc2N1C(=O)COC(=O)CNS(=O)(=O)c1ccc(Br)cc1Cl,-1.0,-1.1,-0.6,0.7,0.0,/
CC(C)C(OC(=O)c1cccs1)C(=O)NCc1ccccc1 (stereo not drawn),-1.8,-1.4,1.4,-0.2,0.5,-0.6
COc1cc(C#Cc2c(-c3cncn3C)n(C)c3ccc(-c4ccc(OC)nc4)cc23)cc(OC)c1,-1.0,-2.2,-0.3,0.2,-0.1,59.5*
O=[N+]([O-])c1ccccc1OCCCOc1cccc2cccnc12,-1.4,-1.8,4.6,3.4,0.6,14.1
Cc1cccc2nc(=S)n(C(=O)c3ccco3)n12,-0.2,3.0,13.1*,4.6*,2.6,13.1
O=[N+]([O-])c1cccc(C=NN2CCCCCC2)c1,-1.0,2.6,10.6*,1.4,1.5,/
Cc1cccc2sc(N3CCN(C(=O)C4COc5ccccc5O4)CC3)nc12 (stereo not drawn),-1.3,-0.8,0.3,-1.0,1.1,-2.6
Cc1ccccc1C(=O)N=c1sccn1C,-1.2,0.6,2.0,2.2,0.1,6.8
Cc1ccc(S(=O)(=O)Nc2csc(C)c2C(=O)O)cc1,-1.3,-1.5,-0.5,/,0.1,-0.1
COc1ccc(S(=O)(=O)NCc2ccco2)cc1C(=O)N1CCOCC1,-1.1,-0.3,1.5,0.9,-0.1,-0.7
CN(C)S(=O)(=O)c1ccc(/C(O)=C2/C(=O)C(=O)N(CCCN3CCOCC3)C2c2ccncc2)cc1 (stereo not drawn),-1.7,0.8,0.5,5.1*,0.5,0.0
O=C(NC1CC1)C1=C[C@H](C2CC2)C[C@H](OCCCCO)O1,-1.4,0.7,1.3,0.2,-0.1,-0.1
CC1=CC2=NC(=O)/C(=C\c3ccc(-c4cccc(Cl)c4)o3)C(=N)N2O1,-1.0,1.6,0.9,-1.0,-0.2,69.9*
CC(C)C[C@H]1CNC(=S)N1C[C@H]1CCCN1C[C@H](Cc1ccccc1)N1C[C@H](Cc2ccc(O)cc2)N(CC2CCCCC2)C1=S,-1.2,0.0,1.1,/,3.8*,/
Fc1cccc(Nc2nc3ccccc3n3nnnc23)c1,-0.8,2.6,4.0,0.8,1.1,46.7
O=c1[nH]c2ccc([N+](=O)[O-])cc2nc1/C=C(\O)c1ccccc1,-1.5,0.1,-1.4,2.1,-0.1,15.7
CN(C)c1nc(N)nc(/C(C#N)=C/C2CC3C=CC2C3)n1 (stereo not drawn),-1.0,0.3,2.5,0.9,-0.3,47.2*
Cc1ccc(C(=O)Nc2ccc3nc(C)sc3c2)o1,-0.6,3.4,11.2*,1.8,4.0*,/
CCOc1ccc(-c2nc(C#N)c(NCc3ccco3)o2)cc1,-1.8,-0.7,1.2,-1.9,0.3,33.6
SMILES,ssDAF-12 act,hcDAF12 agonist,hgDAF12 agonist,DAX1 inh-1,DAX1 inh-2,AHR activator
FC(F)(F)c1ccccc1Cc1c(-c2ccc(Cl)cc2)nc2c3ccccc3ccn12,1.8*,5.1,0.6,/,0.9,/
Cc1c(NC(=O)Cc2ccccc2)cccc1C(=O)NN1C(=O)c2ccccc2C1=O,-0.3,-2.0,-0.1,-0.4,-0.2,-0.9
CN(C)c1ccc(Nc2ccc([N+](=O)[O-])cn2)cc1,-0.1,1.2,7.1,5.4*,0.8,36.8
COC(=O)Cc1nnn2c1[C@@H](C)[C@@H](c1ccccc1Br)O[C@@H](C)C2,-0.9,-1.5,1.1,/,-0.9,/
CCCn1c(C)cc(/C=C(\C#N)C(=O)OCC(=O)Nc2ccc(OC)c(Cl)c2)c1C,-1.0,0.8,-1.4,-0.5,0.2,-3.0
COc1cc(CCC(=O)NCc2ccc3c(c2)OCO3)cc(OC)c1OC,-1.6,-1.5,1.2,-0.3,-0.3,2.0
O=C(CCSc1ccccc1Cl)Nc1cccc([N+](=O)[O-])c1,-0.8,5.4,10.5*,0.5,0.8,-3.9
O=C(CNC(=O)c1ccccn1)N/N=C/c1ccc2c(c1)OCO2,-1.2,0.0,3.7,-2.3,0.0,67.7*
COC(=O)[C@]12C[C@H](CC(=O)NCc3cccc(C(F)(F)F)c3)C(=O)N(CCc3ccc(OC)c(OC)c3)C1=C[C@H](COCc1ccccc1)O[C@@H]2C,-0.8,-3.9,-2.2,/,-1.6,/
O=C(N/N=C/c1cc2c(cc1[N+](=O)[O-])OCO2)c1cccnc1,-0.7,0.3,1.3,0.2,0.0,50.8*
COCCN(C(=S)Nc1cccc(C)c1C)C(C)c1ccco1 (stereo not drawn),-1.3,-0.6,0.5,8.3*,1.0,0.2
O=C(NNc1nc2cc3c(cc2s1)OCO3)c1ccc(F)cc1,-0.5,2.3,8.7,1.4,0.5,59.9*
O=C(COC(=O)c1ccc(Cl)c([N+](=O)[O-])c1)Nc1ccccc1OC(F)F,-1.0,2.1,0.8,4.7*,0.1,55.0*
CC[C@H]1OC(=O)[C@H](C)[C@@H](O[C@H]2C[C@@](C)(OC)[C@@H](O)[C@H](C)O2)[C@H](C)[C@@H](O[C@@H]2O[C@H](C)C[C@H](N(C)C)[C@H]2O)[C@](C)(O)C[C@@H](C)CN(C)[C@H](C)[C@@H](O)[C@]1(C)O,-1.3,-1.6,0.0,1.7,0.5,-0.7
CN(c1ccccc1)c1nc(N)c([N+](=O)[O-])c(NCCO)n1,-1.4,-1.1,-0.6,0.5,0.5,2.4
Nc1nc(-c2c[nH]c3ccccc23)cs1,1.8*,0.9,2.0,-0.4,0.2,57.8*
O=C(COC(=O)c1ccccc1-n1cnnn1)c1ccccc1,-0.8,2.9,1.4,0.9,0.0,4.5
CCOc1ccc(Cn2nnc(C(=O)NCCc3ccc(Cl)cc3)c2N)cc1,-0.5,-1.9,-0.3,2.0,-0.8,5.2
CC1CCN(C(=O)CCCOc2ccc(Cl)cc2)CC1,1.3*,-0.8,3.1,0.9,0.2,1.7
O=C(/C=C/c1ccccc1)Nc1cccc(C(=O)O)c1,-0.7,3.1,12.9*,-8.4,4.4*,-8.9
CC(C)C(c1nnnn1Cc1ccccc1)N(CCCO)Cc1cc2cc3c(cc2[nH]c1=O)OCO3 (stereo not drawn),-1.1,-1.5,-2.5,-1.2,0.0,64.0*
COc1ccc(N2C(=O)[C@@H]3[C@H](C2=O)[C@H](C(=O)c2ccc(OC(C)=O)cc2)N2N=CC=C[C@@H]32)cc1,/,/,/,/,/,25.2
Cc1ccc(/C(N)=N/OC(=O)CCc2ccccc2)cc1,-0.5,6.2*,4.3,1.9,1.0,0.1
